WRN inhibitor – qHTS for Inhibitors of WRN Helicase | Bifunctional 3'-5' exonuclease/ATP-dependent helicase WRN (Homo sapiens), Q14191 | Potency, µM (titrated, usually from 114 µM), inactives show at the highest dose activity change, negative = inhibition, actives largely listed as inhibitors | WRN helicase unwinding, fluorescent forked duplex, kinetic | 360,000 compounds, 0.46% hits; further: potency means the concentration at half of the fitted maximal effect; on the % scale 0 is the no-effect control and ±100 the full control effect; nearly all actives have a fitted effect of over 55% in size
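WRN at 20 nM final was preincubated with compound for 15 min at room temperature; reaction started with 100 nM forked duplex oligonucleotide carrying fluorophore and quencher plus 2 mM ATP (final). Unwinding followed kinetically by red fluorescence (ex 525/em 598 nm).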
POLH inh – qHTS for Inhibitors of Polymerase Eta | DNA polymerase eta (Homo sapiens), Q9Y253 | recombinant Pol eta, fluorescent DNA replication assay | Potency, µM (highest dose often 114 µM), for inactives: top-dose activity change, negative = inhibition, actives largely listed as inhibitors | 390,000 compounds, 1.2% hits | AID 588591, 2011; further: potency means the concentration at half of the fitted maximal effect; on the % scale 0 is the no-effect control and ±100 the full control effect
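Pol eta at 10 nM preincubated with compounds 15 min at room temperature; reaction started with fluorescent substrate (50 nM final) and read kinetically at 0 and 10 min.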
PI5P4Ka inh – qHTS for Inhibitors of phosphatidylinositol 5-phosphate 4-kinase (PI5P4K); Phosphatidylinositol 5-phosphate 4-kinase type-2 alpha (Homo sapiens), P48426; PI5P4Kalpha enzyme, ADP-Glo luminescence, 60 min; hits give low values; max response, %; 330,000 compounds, 1.2% hits; AID 652105, 2013; active means max response of -50% or lower; inconclusive means between -30% and -50%; inactive means -30% or higher; further: value at the top dose of about 77 µM; on the % scale 0 is the no-effect control and ±100 the full control effect
Target sequence (P48426 whole entry, looked up): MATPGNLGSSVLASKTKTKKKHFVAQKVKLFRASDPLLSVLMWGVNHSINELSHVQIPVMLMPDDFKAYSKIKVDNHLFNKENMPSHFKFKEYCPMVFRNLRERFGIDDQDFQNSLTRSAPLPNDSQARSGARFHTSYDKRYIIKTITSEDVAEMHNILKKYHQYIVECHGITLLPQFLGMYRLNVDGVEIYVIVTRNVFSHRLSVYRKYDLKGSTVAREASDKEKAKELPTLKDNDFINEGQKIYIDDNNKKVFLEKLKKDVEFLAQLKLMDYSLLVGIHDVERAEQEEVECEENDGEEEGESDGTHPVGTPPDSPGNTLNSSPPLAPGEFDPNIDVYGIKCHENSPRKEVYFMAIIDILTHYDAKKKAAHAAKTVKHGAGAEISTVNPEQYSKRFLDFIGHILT
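Luminescence from ADP-Glo served as readout of PI5P4Kalpha activity in a qHTS format. Reaction: enzyme, substrate, compound, ATP at 5 microM final, 60 min at RT.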
POLK inh – qHTS for Inhibitors of Polymerase Kappa. DNA polymerase kappa (Homo sapiens), Q9UBT6. purified Pol kappa, fluorescent DNA synthesis assay, 10 min. Potency, µM (highest dose often 107 µM), without a hit: at the highest dose activity, negative = inhibition, most hits filed as inhibitors. 400,000 compounds, 0.53% hits. AID 588579, 2011; further: potency means the concentration at half of the fitted maximal effect; on the % scale 0 is the no-effect control and ±100 the full control effect
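Inhibition of 10 nM Pol kappa is measured by a fluorescent read-out at 0 and 10 min following addition of 50 nM substrate (final), with a 15-min room-temperature compound preincubation.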
POLI inh – qHTS for Inhibitors of Polymerase Iota | 390,000 compounds, 1% hits | AID 588590, 2011 | Pol iota fluorescent replication assay, 10 min | DNA polymerase iota (Homo sapiens), Q9UNA4 | Potency, µM (highest dose often 115 µM), inactives show at the top dose activity, negative = inhibition, usual class: inhibitors; further: potency means the concentration at half of the fitted maximal effect
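Fluorescent replication assay read twice, at 0 min and 10 min after adding 50 nM (final) substrate. Enzyme (10 nM) and compounds were first incubated 15 min at room temperature; enzyme-free buffer wells were negative controls.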
Pol beta inh – qHTS Assay for Inhibitors of DNA Polymerase Beta. P06746. Pol beta primer extension/strand displacement, fluorescence kinetic. Potency, µM (highest dose often 114 µM), without a hit: at the highest dose activity change, negative = inhibition, hits mostly inhibitors. 340,000 compounds, 1.3% hits. AID 485314, 2010; further: potency means the concentration at half of the fitted maximal effect; on the % scale 0 is the no-effect control and ±100 the full control effect
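Curves were derived by four-parameter Hill fits of normalized qHTS data. The kinetic fluorescent primer-extension read was taken at 0 and 10 min after 50 nM substrate, following a 15 min room-temperature preincubation of 10 nM enzyme with compounds.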
An asterisk follows results filed as active; ? = inconclusive; . = not tested or not shown; ! = not confirmed by another sample; [ ] = remark or other dose. Only some compounds are listed: those with a hit (about 2.8% of all), similar ones and a draw of the others. Unless noted, the call rests on the fitted dose curve; in most records, active means well fitted curve in the direction sought with a large enough effect; inconclusive means small, poorly fitted or top-dose-only effect, or another doubt; inactive means no such curve, though single readings can be large; an effect the other way counts as inactive or inconclusive.

SMILES	WRN inhibitor	POLH inh	PI5P4Ka inh	POLK inh	POLI inh	Pol beta inh
O=C(CCCC(=O)N1CCc2ccccc21)N1CCc2ccccc21	-4%[57.1 µM]	-15%	-6	-19%	16%	34%
C(=C\c1nc2ccccc2s1)/c1ccc2c(c1)OCO2	.	.	.	0%	1%	.
Cc1ccc(SCCc2cc[n+](CC(=O)c3ccccc3)cc2)cc1	-25%	-19%	-5	-31%	61%	6%
O=C(CSCc1c(F)cccc1Cl)NNC(=S)NC1CCCCC1	-34%	-15%	2	-14%	24%	5%
CCc1sc(C(=O)Nc2ccc(N3CCOCC3)cc2)cc1C	4%	-20%	0	-6%	8%	.
O=C(Nc1cccc(Cl)c1)c1cccc(N2C(=O)C3CC=CCC3C2=O)c1 (stereo unspecified)	-24%	-21%	-6	-18%	?	16µM*
CCC(/C=C1\Sc2ccc(OC)cc2N1CCO)=C\c1sc2ccc(OC)cc2[n+]1CCO	50µM*	14µM*	-78*	?	?	22µM*
CCCCOC(=O)c1ccc(NC(=O)c2cc3c(=O)n4cccc(C)c4nc3s2)cc1	.	2%	.	5%	-5%	2%
COc1cc(/C=C2\SC(=O)N(CC(=O)Nc3ccccc3F)C2=O)cc(Cl)c1O	-8%[57.1 µM]	50µM*	?	?	?	?
O=C(Cc1ccc(OCCC2CCCCC2)cc1)NO	.	.	.	-14%	20%	.
CC(NC(=O)Cn1ncc(Cl)c(Cl)c1=O)C12CC3CC(CC(C3)C1)C2 (stereo unspecified)	-17%	?	-64*	-5%	?	?
COc1ccc(NC(=O)CSc2nnc(NC(=O)C3CC3)s2)cc1OC	-15%	-7%	-4	-13%	-18%	13%
Cc1ccc(C)n1-c1cccc(NC(=O)c2ccccc2)c1	-4%	?	0	-13%	1%	16µM*
O=C(O)COc1ccccc1/C=N/NC(=O)c1cc2ccccc2cc1O	-8%[11.6 µM]	-5%	-21	?	14µM*	-11%
COc1ccc(N2Cc3cccc(C(=O)Nc4ccc(F)cc4)c3C2=O)cc1	.	?	.	?	?	6.3µM*
Cc1cccc(C(=O)Nc2nnc(S(=O)(=O)N3CCC(C)CC3)s2)c1	-3%	79µM*!	-15	-7%	-6%	-6%
O=C1C=CC2=C3c4cc(O)c(O)cc4C[C@]3(O)COC2=C1	.	.	.	7.1µM*	.	.
CC1=Nc2ccccc2/C1=C/c1ccc(N(C)C)cc1	.	.	.	-6%	11%	.
Cc1ccc(O)c(NC(=O)c2noc3c2CCCC3)c1	.	-12%	.	-4%	6%	0%
Cc1ccc(S(=O)(=O)Nc2nc3n(n2)C(c2ccc(F)cc2)C=C(c2ccccc2)N3)cc1 (stereo unspecified)	.	?	.	3%	25%	2%
O=C(N/N=C\C=C\c1ccc([N+](=O)[O-])o1)c1cccs1	-8%[11.6 µM]	50µM*	?	79µM*	5µM*	32µM*
CCOc1ccc2[nH]c3c(NCCN(C)C)ncnc3c2c1	.	.	.	.	.	56µM*
CC(=O)[C@]1(O)Cc2c(O)c3c(c(O)c2[C@@H](O[C@H]2C[C@H](N)[C@H](O)[C@H](C)O2)C1)C(=O)c1c(O)cccc1C3=O	.	.	.	10µM*	.	.
O=C(c1cc(O)c(O)c([N+](=O)[O-])c1)c1ccccc1F	?	?	-66*	?	?	17%[57.1 µM]
Cc1ccc(C)c(NC(=O)CN(C)C(=O)c2cccc(N3C(=O)CCC3=O)c2)c1	-2%	-1%	1	9%	27%	.
SMILES	WRN inhibitor	POLH inh	PI5P4Ka inh	POLK inh	POLI inh	Pol beta inh
CN(C)c1ccc(/C=C/c2ccnc3ccc(N)cc23)cc1	.	.	.	-2%	14%	.
Cn1cccc1CC(=O)N/N=C\c1ccccc1	0%	2%	-16	-6%	?	0%
COc1ccc(-c2cc3nc4n(c(=O)c3s2)CCC4)cc1	1%	-4%	.	-1%	-5%[58.9 µM]	-16%
Cc1occc1C(=O)NCc1ccc(C(=O)O)o1	-16%[57.1 µM]	56µM*	.	-2%	-5%	1%
CC(=O)NS(=O)(=O)c1ccc(NC(=O)c2cc3c(=O)n4ccccc4nc3s2)cc1	-34%	40µM*	-19	?	35µM*	79µM*
O=C1N=c2ccccc2=C1c1sc(NS(=O)(=O)c2ccccc2)nc1O	-29%	-31%	-61*	-7%	?	6%
COc1ccc(-c2cc(-c3ccco3)[nH]c(=O)c2C#N)cc1OC	-8%	56µM*	-24	79µM*	10µM*	?
Cc1ccc(C(=O)Nc2ccc(C(=O)N/N=C/c3cccnc3)cc2)cc1	-14%[11.6 µM]	-5%	6	-13%	79µM*	?
CC1CC(C)CN(C(=O)c2cccc(S(=O)(=O)Nc3cc(C(F)(F)F)ccc3Cl)c2)C1 (stereo unspecified)	-36%	-28%	8	-21%	14%	56µM*
COc1ccc(NC2CCCN(C(=O)c3ccccc3N3CCOCC3)C2)cc1OC (stereo unspecified)	3%	-26%	-3	-14%	16%	13%
Oc1cc(CNCc2ccccc2)c(O)cc1CNCc1ccccc1	-16%	?	-56*	79µM*	?	.
N#CC1=C(N)Oc2n[nH]c(-c3ccccc3)c2C1c1ccsc1 (stereo unspecified)	-18%	?	-65*	-16%	?	-24%
Cc1ccc(NCc2ccccc2O)cc1	1%	-17%	.	-12%	-6%	19%
O=C1NC[C@@H](CCCCN2CCN(CCc3ccccc3)C(=O)C2=O)N(CC2CCCCC2)C1=O	-1%	.	-4	.	.	.
Cc1ccc2nc(-c3ccc(NC(=O)c4ccco4)cc3)[nH]c2c1	-31%	?	.	-29%	?	25µM*
CC1CCN(CCCCOc2ccccc2[N+](=O)[O-])CC1	-8%[57.1 µM]	-6%	.	-9%	79µM*	24%

Compound activity as filed in PubChem BioAssay.
